“And” between values parts separate entries of the source, which are not always exact repeats. Identical values can stand only once. Inconclusive results are not listed. More than one record can exist for a structure, and the calls need not agree. The source made the active and inactive calls. Unless noted, the call rests on the fitted dose curve; in most records, active means well fitted curve in the direction sought with a large enough effect in the repeat runs; inconclusive means weak or mixed curves; inactive means no such curve, though single readings can be large; an effect the other way counts as inactive or inconclusive.

Assay [1] in a line: qHTS assay to identify aromatase inhibitors - cell viability counter screen (AID 743084).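 Further: cells stimulated with testosterone during compound exposure; nearly all actives have a fitted effect of over 55% in size.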 Further: potency means the concentration at half of the fitted maximal effect. In general terms: Quantitative high-throughput screening tests each substance at several concentrations.
Assay [2] concerns the target Aryl hydrocarbon receptor (Homo sapiens) (UniProt P35869). In words: qHTS assay to identify small molecule that activate the aryl hydrocarbon receptor (AhR) signaling pathway (AID 743085). Further: nearly all actives have a fitted effect of over 15% in size. Further: potency means the concentration at half of the fitted maximal effect.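 On activation: HG2L7.5c1 human HepG2 liver cells with stably integrated DRE-driven firefly reporter; series mostly up to about 70 µM.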 In outline: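 Luminescence (ONE-Glo) from a dioxin-responsive-element luciferase reporter in HG2L7.5c1 HepG2 cells after 24 hr compound exposure at 37C; viability measured by CellTiter-Fluor fluorescence beforehand.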

The nature of assay [3]: qHTS assay to identify small molecule that activate the aryl hydrocarbon receptor (AhR) signaling pathway - cell viability counter screen (AID 743086). Further: nearly all actives have a fitted effect of over 45% in size. Further: potency means the concentration at half of the fitted maximal effect. In outline: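 Cytotoxicity counter screen: CellTiter-Fluor signal (30 min, 37 C) in 4000 HepG2 cells/well carrying the DRE-luciferase reporter, following 24 h compound exposure at 37 C.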
The target of assay [4] is Peroxisome proliferator-activated receptor gamma (Homo sapiens) (UniProt P37231). Description: qHTS assay to identify small molecule antagonists of the peroxisome proliferator-activated receptor gamma (PPARg) signaling pathway (AID 743191; calls by dose curve; further: nearly all actives have a fitted effect of over 30% in size; further: potency means the concentration at half of the fitted maximal effect). Put shortly: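 Beta-lactamase reporter under UAS control in HEK293H PPARg-bla cells; compound treatment 17 h at 37C. Read-out: fluorescence intensity after 1 h room-temperature incubation with LiveBLAzer B/G FRET substrate.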

The nature of assay [5]: qHTS assay for small molecule activators of the heat shock response signaling pathway - cell viability counter screen (AID 743209). Further: nearly all actives have a fitted effect of over 50% in size. Further: potency means the concentration at half of the fitted maximal effect. In outline:
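First, HSE-bla HeLa cells were seeded at 1500 cells/well and kept overnight at 37 C. Next, compounds were pinned in and incubated 5 h. After the FRET substrate step, CellTiter-Glo was added and luminescence read 30 min later.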

Assay [6] in a line: qHTS assay for small molecule activators of the heat shock response signaling pathway (AID 743210; active means well fitted activation curve with a large enough effect in the signal ratio in the repeat runs, with a control signal flat, not every such curve was filed as active; the % refers to the signal ratio;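 further: HeLa cells with beta-lactamase reporter driven by heat shock elements; series mostly up to about 63 µM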). Put shortly:
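HeLa HSE-bla cells, overnight plating; cpd in DMSO 5 h, 37 C; LiveBLAzer B/G FRET substrate 2.5 h RT; fluorescence intensity read.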

Assay [7] in a line: qHTS assay to identify small molecule antagonists of the peroxisome proliferator-activated receptor gamma (PPARg) signaling pathway - cell viability counter screen (AID 743194). Further: nearly all actives have a fitted effect of over 55% in size. Further: potency means the concentration at half of the fitted maximal effect. The note with it: Potency: co-treated with 50 nM rosiglitazone unless noted. Put shortly: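 Viability was measured as CellTiter-Glo luminescence in GeneBLAzer PPARg UAS-bla HEK293H cells. These cells had been exposed 17 h at 37 C to compounds together with rosiglitazone at 50 nM final, with the beta-lactamase readout taken in the same wells.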

Assay [8] can be described thus: qHTS assay for small molecule agonists of the antioxidant response element (ARE) signaling pathway (AID 743202; active means well fitted activation curve with a large enough effect in the signal ratio in the repeat runs, not every such curve was filed as active; the % refers to the signal ratio; further: potency means the concentration at half of the fitted maximal effect). Put shortly:
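Quantitative high-throughput format in HepG2 cells bearing an integrated ARE-beta-lactamase reporter. Compound exposure lasted 16 h at 37 C, and fluorescence was read 2 h after adding LiveBLAzer B/G substrate at room temperature.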

Assay [9] is described as follows: qHTS assay for small molecule agonists of the antioxidant response element (ARE) signaling pathway - cell viability counter screen (AID 743203; calls by dose curve; further: nearly all actives have a fitted effect of over 55% in size; further: potency means the concentration at half of the fitted maximal effect). Put shortly: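 Seeded at 2,000 cells/well, ARE-bla HepG2 cells were incubated 5 hrs before compound addition. After 16 hrs of treatment at 37C with 5% CO2, CellTiter-Glo reagent was added and luminescence read 30 min later.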

Assay [10] deals with Peroxisome proliferator-activated receptor gamma (Homo sapiens) (UniProt P37231). Description: qHTS assay to identify small molecule agonists of the peroxisome proliferator-activated receptor gamma (PPARg) signaling pathway (AID 743094; active means well fitted activation curve with a large enough effect in the signal ratio in the repeat runs, not every such curve was filed as active; the % refers to the signal ratio). In outline:
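Quantitative HTS agonist mode: stable HEK293H line with UAS-beta-lactamase reporter under PPARg control, 17 h compound exposure at 37C, fluorescence after 1 h FRET substrate loading at room temperature.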

Sequence of Aryl hydrocarbon receptor (Homo sapiens) (P35869 whole entry, looked up): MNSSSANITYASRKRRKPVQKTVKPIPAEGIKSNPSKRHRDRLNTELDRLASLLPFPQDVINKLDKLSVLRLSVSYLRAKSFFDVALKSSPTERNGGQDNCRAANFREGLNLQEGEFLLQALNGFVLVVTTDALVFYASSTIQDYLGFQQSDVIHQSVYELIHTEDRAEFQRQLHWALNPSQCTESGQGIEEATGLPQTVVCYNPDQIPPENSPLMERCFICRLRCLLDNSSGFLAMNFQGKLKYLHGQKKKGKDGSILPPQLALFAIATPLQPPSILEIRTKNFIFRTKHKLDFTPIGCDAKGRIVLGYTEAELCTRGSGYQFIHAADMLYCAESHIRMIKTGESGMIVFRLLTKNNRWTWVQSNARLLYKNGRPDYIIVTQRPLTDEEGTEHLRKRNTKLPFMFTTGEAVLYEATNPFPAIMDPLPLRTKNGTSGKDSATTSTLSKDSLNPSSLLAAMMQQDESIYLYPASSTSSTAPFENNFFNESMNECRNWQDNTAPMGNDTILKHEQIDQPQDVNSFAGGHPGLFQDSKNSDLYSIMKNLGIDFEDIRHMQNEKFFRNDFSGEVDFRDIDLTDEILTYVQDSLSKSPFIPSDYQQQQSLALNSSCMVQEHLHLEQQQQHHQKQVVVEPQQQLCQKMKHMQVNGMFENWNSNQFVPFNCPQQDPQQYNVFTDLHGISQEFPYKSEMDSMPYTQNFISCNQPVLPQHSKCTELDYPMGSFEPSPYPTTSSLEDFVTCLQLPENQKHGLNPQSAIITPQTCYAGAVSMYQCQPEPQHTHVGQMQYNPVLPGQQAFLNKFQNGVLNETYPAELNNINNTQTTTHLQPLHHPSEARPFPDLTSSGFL
Sequence of Peroxisome proliferator-activated receptor gamma (Homo sapiens) (P37231 whole entry, looked up): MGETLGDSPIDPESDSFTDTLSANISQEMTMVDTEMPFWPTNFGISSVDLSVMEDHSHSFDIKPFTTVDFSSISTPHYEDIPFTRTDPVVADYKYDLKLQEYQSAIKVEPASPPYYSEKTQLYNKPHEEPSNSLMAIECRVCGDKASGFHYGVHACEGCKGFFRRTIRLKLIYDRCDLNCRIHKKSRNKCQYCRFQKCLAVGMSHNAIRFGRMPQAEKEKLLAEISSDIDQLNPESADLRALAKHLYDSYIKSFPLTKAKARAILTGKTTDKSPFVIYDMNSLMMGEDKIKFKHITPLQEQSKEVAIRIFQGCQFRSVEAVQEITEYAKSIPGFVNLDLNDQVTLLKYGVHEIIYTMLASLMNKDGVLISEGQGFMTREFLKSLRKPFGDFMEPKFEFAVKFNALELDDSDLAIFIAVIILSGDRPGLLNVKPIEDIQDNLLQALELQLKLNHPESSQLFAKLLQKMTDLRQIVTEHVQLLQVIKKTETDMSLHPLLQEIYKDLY

For `OC(c1ccc(Cl)cc1)(c1cncnc1)c1ccccc1Cl` (centres undefined), the Potency entry in assay [1], in [2], in assay [3], in assay [5] and in [6] was “inactive” each time. For the same molecule, the Potency in [4] is 54.9 µM (active).
As to `ClC(Cl)(Cl)c1ccccc1`, the Potency entry in assay [1], in assay [2], in assay [3], in assay [7], in assay [8] and in assay [9] was “inactive” throughout. In addition, the Potency entry in [5] and in assay [6] was “inactive” throughout.
As to `CC(C)=CC1C(C(=O)OCc2cccc(Oc3ccccc3)c2)C1(C)C` (centres undefined), the Potency result in assay [1], in assay [2], in [3], in assay [8], in [9] and in assay [5] was “inactive” in each case. The Potency entry in assay [6] is “inactive”.
Regarding `Cc1cc(Cl)ccc1N=CN(C)C`, the Potency entry in assay [1], in assay [2], in [3], in [10], in assay [8] and in assay [5] was “inactive” throughout.
In the case of `CCC[CH2][Sn]([Cl])([Cl])[CH2]CCC`, the Potency in assay [1] is 1.39 µM (active) and 686 nM (active); in assay [3], 1.39 µM (active) and 486 nM (active); in assay [9], 276 nM (active) and 34.4 nM (active); in assay [5], 54.9 nM (active). Further, the Potency entry in assay [2] is “inactive”.
For `CCN(CC)C(=O)C(C)Oc1cccc2ccccc12` (centres undefined), the Potency entry in [1], in assay [10], in assay [4], in assay [7], in assay [8] and in assay [9] was “inactive” throughout. The Potency result in assay [5] and in assay [6] was “inactive” each time. In assay [2], the Potency is 54.9 µM (active) and 30.6 µM (active).
Take `CCCCCCCC[N+](C)(CCCCCCCC)CCCCCCCC`: the Potency in assay [1] was 17.2 µM (active) and 4.86 µM (active) and 27.3 µM (active); in assay [3] it was “inactive and 24.3 µM (active)”; in assay [9] it was 12.2 µM (active) and 19.4 µM (active) and 8.63 µM (active); in assay [5] it was 13.8 µM (active) and 4.37 µM (active). Also, the Potency entry in [2] was “inactive”.
Consider `CC(C)(c1ccccc1)c1ccc(O)c(C(C)(C)c2ccccc2)c1`, for which the Potency in [1] was 48.1 µM (active); in assay [7], 15.3 µM (active) and 19.5 µM (active); in [9] it was 54 µM (active) and 21.7 µM (active); in assay [5], 48.5 µM (active) and 24.5 µM (active). The Potency entry in assay [2] and in assay [3] was “inactive” throughout.
Turning to `Cc1cccc(N=Nc2ccc(N(C)C)cc2)c1`, the Potency in assay [2] was 13.9 µM (active) and 9.69 µM (active). Besides, the Potency result in assay [10], in [9] and in assay [5] was “inactive” each time.
For the molecule `CCC/C=N/O`, the Potency result in [1], in assay [2], in assay [3], in [10], in [8] and in [5] was “inactive” in each case. For the same molecule, the Potency result in assay [6] is “inactive”.
Turning to `CCCCOCCOC(C)=O`, the Potency result in assay [1], in assay [2], in [3], in assay [10], in assay [8] and in assay [5] was “inactive” each time. Also, in assay [6], the Potency result is “inactive”.
Regarding `[Cl-].[Cl-].[Cl-].[Fe+3]`, the Potency entry in assay [1], in assay [2], in assay [3], in assay [7], in assay [8] and in assay [9] was “inactive” in each case. Besides, the Potency result in assay [5] and in assay [6] was “inactive” in each case.
As for `N#Cc1c(Cl)c(Cl)c(Cl)c(C#N)c1Cl`, the Potency in [1] was 1.69 µM (active) and 1.93 µM (active); in assay [3] it was “inactive and 21.7 µM (active)”; in [5], 854 nM (active) and 616 nM (active). Besides, the Potency entry in assay [2] is “inactive”.
Turning to `CC(C)Nc1ccc(Nc2ccccc2)cc1`, the Potency is 30.5 µM (active) and 54.5 µM (active) in assay [1]; “inactive and 2.17 µM (active)” in assay [2]; 27.3 µM (active) in [8]. Besides, the Potency entry in assay [9] and in assay [5] was “inactive” in each case.
Consider `CC(C)(O)C(=O)Nc1ccc([N+](=O)[O-])c(C(F)(F)F)c1`, for which the Potency result in assay [1], in [2], in assay [3], in assay [7], in assay [9] and in assay [5] was “inactive” each time. In [6], the Potency result is “inactive”. Further, in [8], the Potency is 27.9 µM (active) and 22.4 µM (active).
With `CC(O)CN(CC(C)O)CC(C)O` (centres undefined), the Potency entry in [1], in assay [3], in assay [7], in [8], in assay [9] and in assay [5] was “inactive” throughout. Also, the Potency entry in assay [6] is “inactive”.
On to `O=C(O)c1nn(Cc2ccc(Cl)cc2Cl)c2ccccc12`, for which the Potency entry in assay [1], in assay [2], in assay [3], in assay [7], in assay [5] and in assay [6] was “inactive” in each case. In addition, the Potency in [8] is 54.1 µM (active).

Values taken from PubChem BioAssay (Tox21).
